Assay outcomes deposited in PubChem by National Center for Advancing Translational Sciences (NCATS).
HT1080 IDH1KD tx – qHTS for induction of synthetic lethality in tumor cells producing 2HG: qHTS for the HT-1080-IDH1KD cell line. HT-1080 IDH1 knockdown viability, ATP luminescence, 48 h. Potency, µM (titrated, usually from 46.1 µM), hits mostly cytotoxic. hit rate 2% among 360,000. AID 686971, 2013
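CellTiter-Glo luminescence after 48 h compound exposure at 37 degrees C of IDH1-knockdown HT-1080 cells in 5% FBS RPMI. %Activity scaled between DMSO wells and cell-free media wells, with curves fitted and assigned curve classes.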
KB-V1 cytotox – qHTS assay for MDR1-selective chemotherapeutics: Primary screen using the drug-selected MDR subline cells KB-V1 | KB-V1 MDR cells viability, CellTiter-Glo, 72 h | Potency, µM (series often up to 46.1 µM), most hits filed as cytotoxic | hit rate 3.4% among 400,000 | AID 1347076, 2019; note: nearly all actives have a fitted effect of over 60% in size
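Potencies derive from concentration-effect curves fitted to normalized luminescence (CellTiter-Glo) of KB-V1 cells treated for 72 h at 37 degrees C in phenol-red-free DMEM containing 10% FBS.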
KB-3-1 tox – qHTS assay for MDR1-selective chemotherapeutics: Primary screen using the parental adenocarcinoma cell KB-3-1; hit rate 1.4% among 400,000; AID 1347075, 2019; KB-3-1 viability, CellTiter-Glo ATP luminescence, 72 h; Potency, µM (titrated, usually from 46.1 µM), most hits filed as cytotoxic; note: nearly all actives have a fitted effect of over 60% in size
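Screening of KB-3-1 cells (DMEM, 10% FBS, phenol-red free) ran from lowest to highest compound concentration; after 72 h at 37 °C viability was read luminescently and curves fitted.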
HT1080NT lethal – qHTS for induction of synthetic lethality in tumor cells producing 2HG: qHTS for the HT-1080-NT fibrosarcoma cell line | HT-1080-NT fibrosarcoma viability, CellTiter-Glo ATP luminescence, 48 h | Potency, µM (titrated, usually from 46.1 µM), actives largely listed as cytotoxic | hit rate 1.6% among 360,000 | AID 686970, 2013;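 note: NT is the 2HG producing partner of a matched IDH1 knockdown line; nearly all actives have a fitted effect of over 55% in size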
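HT-1080-NT; 750 cells/well; 5% FBS RPMI; 48 h compound, 37 degrees C; CellTiter-Glo luminescence; curve fitting and curve-class assignment.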
TDP1 cell CPT – qHTS for Inhibitors of human tyrosyl-DNA phosphodiesterase 1 (TDP1): qHTS in cells in presence of CPT; Potency, µM (titrated, usually from 46.2 µM), usual class: inhibitors; hit rate 12% among 420,000; chicken DT40 Tdp1-/-;hTDP1 cells + 20 nM CPT, ATP luminescence, 48 h; note: nearly all actives have a fitted effect of over 55% in size
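Cell growth measured by CellTiter-Glo luminescence after a minimum 48 h, 37 C compound exposure with 20 nM CPT in Tdp1-knockout DT40 cells stably expressing hTDP1, seeded 400/well; qHTS titration format.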
TDP1 cell noCPT – qHTS for Inhibitors of human tyrosyl-DNA phosphodiesterase 1 (TDP1): qHTS in cells in absence of CPT. DT40 Tdp1-/- hTDP1 cells, no CPT, ATP luminescence, 48 h. Potency, µM (series often up to 46.2 µM), hits mostly inhibitors. hit rate 15% among 420,000. AID 686978, 2013; note: nearly all actives have a fitted effect of over 55% in size
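Growth of hTDP1-complemented DT40 Tdp1-knockout cells is measured by ATP luminescence after at least 48 hr compound exposure at 37 °C, with DMSO substituting for the 20 nM CPT used in the parallel screen.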
Numbers stand for hits; . = inactive; ? = inconclusive; / = no result shown; [ ] = remark or other dose. The list is not random: actives were taken first. Their share in the collection is about 19%. Calls come from the whole dose curve; as a rule, active = well fitted curve in the direction sought with a large enough effect; inconclusive = small, poorly fitted or top-dose-only effect, or another doubt; inactive = no such curve, though single readings can be large; an effect the other way counts as inactive or inconclusive.

SMILES	HT1080 IDH1KD tx	KB-V1 cytotox	KB-3-1 tox	HT1080NT lethal	TDP1 cell CPT	TDP1 cell noCPT
CCCN1C(=O)/C(=C/c2c(N3CCNC(=O)C3CC(=O)OCC)nc3c(C)cccn3c2=O)SC1=S (stereo unspecified)	.	?	?	.	18.4µM	16.4µM
O=C(NNS(=O)(=O)c1ccc([N+](=O)[O-])cc1)c1ccccc1	.	.	.	.	.	.
O=C(Oc1c(Br)cc([N+](=O)[O-])cc1Br)c1cccnc1	?	?	.	?	18µM	?
COc1ccc(NC(=O)c2c(NCc3ccc(C)o3)sc3c2CCC(C)C3)c(OC)c1 (stereo unspecified)	/	.	.	/	21µM	?
COc1cc2c(cc1OC)CN(C1CCCN(Cc3cc(Cl)ccc3O)C1)CC2 (stereo unspecified)	.	.	.	.	16.4µM	?
Cc1cccc(C(=O)NCC(=O)N2CCN(c3ccc(Cl)cc3)CC2)c1	.	.	?	.	?	?
Cc1ccc(C)c(NC(=O)c2cc(S(=O)(=O)N3CCc4ccccc4C3)ccc2F)c1	/	/	/	/	.	.
COc1ccc(NC(=O)C2CCCN(c3cc(C)nc4ncnn34)C2)cc1 (stereo unspecified)	.	?	.	.	.	.
Cc1ccnc(SCCn2c(N3CC(C)CC(C)C3)nc3c2c(=O)n(C)c(=O)n3C)n1 (stereo unspecified)	.	?	.	.	.	.
O=C(NC(=S)NC(c1ccccc1)c1ccncc1)c1ccccc1 (stereo unspecified)	?	.	.	.	15µM	12µM
COc1cc(OC)c(/C=C/c2ccccn2)c(OC)c1	/	.	5.2µM	/	3.2µM	2.8µM
CCCCN(CCCC)CC(O)c1cc(Cl)cc2c1-c1ccc(Cl)cc1C2=Cc1ccc(Cl)cc1 (stereo unspecified)	/	21µM	?	/	8.9µM	?
CCOc1cc(C(=O)OCc2cc(=O)n3nc(CC)sc3n2)cc(OCC)c1OCC	/	.	.	/	18µM	?
Cc1ccc(C(C)C)c(OCC(=O)N2CCC(c3nc4ccccc4o3)CC2)c1	/	/	/	/	?	14.6µM
COCCCNCCOCCOc1ccccc1-c1ccccc1	.	23.1µM	.	.	?	?
O=C(NCc1ccccc1)c1cc(C2CCCN(C(=O)c3ccccc3)C2)on1 (stereo unspecified)	.	.	.	.	.	.
CC(=O)Nc1cc(-c2ccc(C(=O)N3CCOCC3)cc2)cn2c(-c3cccc(C(F)(F)F)c3)cnc12	.	.	.	.	?	14.6µM
Cc1nn2c(=O)cc(COC(=O)c3cccc(NC(=O)c4ccc(C(C)(C)C)cc4)c3)nc2s1	/	/	/	/	.	.
CC(=O)Nc1c(Br)cc2c(c1Br)Cc1cc(Br)ccc1-2	?	?	?	?	.	13µM
Cc1ccc(NC(=O)COC(=O)c2ccc3c(c2)C(=O)N(CCc2ccccc2)C3=O)c(C)c1	.	.	.	.	?	6.5µM
O=C(N/N=C/c1cc2ccccc2nc1Cl)c1ccncc1	.	.	.	.	2.6µM	4.6µM
COc1ccccc1CN1CCN(Cc2ccc3ccccc3c2)CC1	.	.	.	.	?	?
Cc1ccc(CCN=c2c([N+](=O)[O-])nn(-c3ccccc3)n2O)cc1	.	.	.	.	?	?
O=C(CSc1ccccc1F)NCCN1C(=O)CSC1=O	.	.	.	.	.	.
Cn1ncc(Cl)c1C(=O)Nc1cccc(Cl)c1	.	.	?	.	.	.
SMILES	HT1080 IDH1KD tx	KB-V1 cytotox	KB-3-1 tox	HT1080NT lethal	TDP1 cell CPT	TDP1 cell noCPT
CC(=O)OC1CSc2nc3ccccc3n2C1 (stereo unspecified)	.	.	.	.	.	.
CCOc1ccc(NC(=O)c2cc(=O)c3cc(CC)ccc3o2)cc1	/	.	.	/	.	.
COc1ccc(S(=O)(=O)N(Cc2ccc(OC)c(OC)c2)Cc2ccco2)cc1	.	?	.	.	23µM	18µM
Cc1ccc(-n2ncc3c2CC(C)(C)CC3NC(=O)CCN2CCCCC2=O)cc1 (stereo unspecified)	.	/	/	.	.	.
CCc1nnc(N/N=C/c2ccc(O)c(OC)c2)n1N	.	.	.	.	?	.
COc1ccccc1OCCn1c(NC(=O)c2ccc(Cl)cc2)nc2ccccc21	/	.	.	/	.	.
